Results filed as inconclusive are left out. Calls of active or inactive are those of the source. Calls follow the shape of the dose curve; as a rule, active = well fitted inhibition curve with a large enough effect; inconclusive = small, poorly fitted or top-dose-only effect; inactive = flat fitted curve, though single readings scatter.
Assays:
Assay in all cases: qHTS profiling for inhibitors of Plasmodium falciparum proliferation (AID 504749); also: nearly all actives have a fitted effect of over 60% in size
Conditions in all cases: P. falciparum in erythrocytes, SYBR Green DNA, 72 h; series mostly up to 28.7 µM
CP250 = test system: CP250
Outline: (§1)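 P. falciparum-infected erythrocytes (0.3% parasitemia, 2.5% hematocrit) incubated with compound 72 h at 37 C, 5% CO2. Parasite DNA detected by SYBR Green after lysis, overnight at room temperature; normalised to 0.29 uM artemisinin and DMSO.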

CP252 = test system: CP252
Outline: as §1

CP256 = test system: CP256
Outline: as §1

CP262 = test system: CP262
Outline: as §1

CP265 = test system: CP265
Outline: as §1

CP268 = test system: CP268
Outline: as §1

CP269 = test system: CP269
Outline: as §1

CP286 = test system: CP286
Outline: as §1

CP291 = test system: CP291
Outline: as §1

CP297 = test system: CP297
Outline: as §1

CP305 = test system: CP305
Outline: as §1

CP315 = test system: CP315
Outline: as §1

CP325 = test system: CP325
Outline: as §1

CP329 = test system: CP329
Outline: as §1

CP335 = test system: CP335
Outline: as §1

DFO2036 = test system: DFO2036
Outline: as §1

DIV17 = test system: DIV17
Outline: as §1

DIV30 = test system: DIV30
Outline: as §1

Dd2 = test system: Dd2
Outline: as §1

ECU = test system: ECU
Outline: as §1

FAB9 = test system: FAB9
Outline: as §1

GB4 = test system: GB4
Outline: as §1

HB3 = test system: HB3
Outline: as §1

JCK = test system: JCK
Outline: as §1

N140 = test system: N140
Outline: as §1

P93_24 = test system: P93_24
Outline: as §1

P94_40 = test system: P94_40
Outline: as §1

PAD = test system: PAD
Outline: as §1

PC49 = test system: PC49
Outline: as §1

SC27B = test system: SC27B
Outline: as §1

TAB109 = test system: TAB109
Outline: as §1

TAB113 = test system: TAB113
Outline: as §1

TAB165 = test system: TAB165
Outline: as §1

Measured: Potency

CO[C@H]1[C@@H](O)CC(OC2[C@@H](O)CC(OC3[C@@H](O)C[C@H](OC4CC[C@@]5(C)C(CCC6C5CC(O)[C@]5(C)[C@H](C7=CC(=O)OC7)CCC65O)C4)O[C@@H]3C)O[C@@H]2C)O[C@@H]1C (stereo partly drawn)
inactive: all assays above
